Screening results deposited in PubChem BioAssay by National Center for Advancing Translational Sciences (NCATS).
TDP1 cell CPT – growth inhibition of DT40 Tdp1-/-;hTDP1 cells with camptothecin (screen for TDP1 inhibitors) | Potency, µM (series often up to 46.2 µM), most hits filed as inhibitors | hit rate 12% among 420,000 | chicken DT40 Tdp1-/-;hTDP1 cells + 20 nM CPT, ATP luminescence, 48 h | AID 686979; note: nearly all actives have a fitted effect of over 55% in size
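Chicken DT40 Tdp1-/- cells stably complemented with human TDP1 were seeded at 400 cells/well in medium containing 20 nM camptothecin, exposed to pin-transferred compounds, and grown at 37 °C for at least 48 hr. Viability was read as ATP luminescence.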
TDP1 cell noCPT – qHTS for Inhibitors of human tyrosyl-DNA phosphodiesterase 1 (TDP1): qHTS in cells in absence of CPT; DT40 Tdp1-/- hTDP1 cells, no CPT, ATP luminescence, 48 h; Potency, µM (highest dose often 46.2 µM), hits mostly inhibitors; hit rate 15% among 420,000; AID 686978, 2013; note: nearly all actives have a fitted effect of over 55% in size
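Growth kinetics read by CellTiter-Glo luminescence after ≥48 hr at 37 °C. Cells: DT40 Tdp1-/- stably carrying human TDP1, 400 per well, compound exposure in the absence of CPT (DMSO vehicle).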
GCN5L2 inh – GCN5L2 (KAT2A) acetyltransferase inhibition; Q92830; GCN5L2 HAT assay, ThioGlo1 CoA-SH fluorescence; Potency, µM (series often up to 58.9 µM), most hits filed as inhibitors; hit rate 0.21% among 390,000; AID 504327
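ThioGlo1-coupled HAT assay: 20nM GCN5L2, 70uM acetyl-CoA, 75uM H3(1-25) peptide, pH 7.5. Fluorescence read at 340/540nm at start and after 20 min at room temperature.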
VDR inh – vitamin D3 receptor (human) inhibition. P11473. VDR-SRC2-3 peptide fluorescence polarization, 2 h. Potency, µM, usual class: inhibitors. hit rate 0.93% among 400,000. AID 504847
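Measured by FP: displacement of SRC2-3 coactivator peptide from VDR by library compounds, following a two-hour ambient incubation.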
TDP1 block – TDP1 (human) enzyme inhibition. recombinant TDP1, AlphaScreen DNA substrate cleavage. hit rate 0.28% among 350,000. Potency, µM (highest dose often 130 µM), most hits filed as inhibitors. AID 485290; note: nearly all actives have a fitted effect of over 40% in size
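Steps: enzyme plus compound, 15 min RT; add biotin/phosphotyrosine-FITC oligonucleotide (15 nM final), react 5 min; add donor/acceptor beads (10 ug/ml final), 10 min; read AlphaScreen. Tdp1 at 1 nM final.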
PLK1 PBD block – PLK1 (human) polo-box domain binding inhibition; P53350; Plk1 PBD binding of FITC phosphopeptide, fluorescence polarization; Potency, µM, hits mostly inhibitors; hit rate 2.8% among 360,000; AID 720504; note: series mostly up to about 57 µM; nearly all actives have a fitted effect of over 65% in size
Target sequence (P53350 whole entry, looked up, the tested form may be a part): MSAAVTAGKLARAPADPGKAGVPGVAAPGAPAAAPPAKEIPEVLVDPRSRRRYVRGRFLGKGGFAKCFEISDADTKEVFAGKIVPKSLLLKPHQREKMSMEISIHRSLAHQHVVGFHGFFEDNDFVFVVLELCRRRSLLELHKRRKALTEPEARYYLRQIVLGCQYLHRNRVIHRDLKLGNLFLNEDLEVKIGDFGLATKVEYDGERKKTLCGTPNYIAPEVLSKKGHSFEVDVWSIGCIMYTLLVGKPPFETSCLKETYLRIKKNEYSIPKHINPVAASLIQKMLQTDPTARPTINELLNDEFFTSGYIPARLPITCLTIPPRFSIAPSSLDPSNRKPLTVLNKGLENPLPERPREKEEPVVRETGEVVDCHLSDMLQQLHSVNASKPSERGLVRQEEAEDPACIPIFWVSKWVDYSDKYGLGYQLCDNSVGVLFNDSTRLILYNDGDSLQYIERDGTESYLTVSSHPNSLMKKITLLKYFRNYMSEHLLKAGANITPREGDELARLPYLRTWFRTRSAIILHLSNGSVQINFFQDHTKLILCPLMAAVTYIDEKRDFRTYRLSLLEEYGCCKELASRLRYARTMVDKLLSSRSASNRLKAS
Of the large screens only hits and unclear results are named; the others gave an inactive call. Sampled rows, rich in hits. Any-hit rate of the full collection: about 18%. Calls come from the whole dose curve; as a rule, active = well fitted curve in the direction sought with a large enough effect; inconclusive = small, poorly fitted or top-dose-only effect, or another doubt; inactive = no such curve, though single readings can be large; an effect the other way counts as inactive or inconclusive.

CCC1C(c2ccccc2)N(C)C(c2ccccc2)CC1(O)c1ccccc1 (stereo not given)	TDP1 cell CPT inconclusive, TDP1 cell noCPT 23µM
O=C(Oc1ccc(OC(=O)N2CCCCC2)cc1)c1ccccc1	TDP1 cell CPT inconclusive, TDP1 cell noCPT 0.0461µM
CCN/C=C(\C#N)S(=O)(=O)c1ccc(Br)cc1	none
Cc1cc(C)c(S(=O)(=O)c2c(C)cccc2C)c(OCC(C)C)n1	TDP1 cell CPT 23.1µM, TDP1 cell noCPT 13µM
CCc1ccc(-c2cc(C)no2)cc1S(=O)(=O)NCc1ccco1	TDP1 cell CPT 21µM, TDP1 cell noCPT inconclusive
Cc1ccc(NC(=O)COC(=O)C2(C)CC2(Cl)Cl)cc1S(=O)(=O)N1CCOCC1 (stereo not given)	TDP1 cell CPT 20.6µM, TDP1 cell noCPT 23.1µM
Cc1ccc2nc(-c3ccc(NC(=O)C4CCCO4)cc3)[nH]c2c1 (stereo not given)	TDP1 cell CPT inconclusive, TDP1 cell noCPT inconclusive
CCOc1ccc(S(=O)(=O)N2CCC(C(=O)NCCN3CCOCC3)CC2)cc1C	none (no result: TDP1 block)
CC(=O)c1ccc(NC(=O)Cn2nc(C(F)(F)F)c3c2CCC3)cc1	none (no result: PLK1 PBD block)
CCOC1=C2CN(S(=O)(=O)c3ccc(C)cc3)[C@H](c3ccc(CC)cc3)C[C@@H]2N(S(=O)(=O)c2ccc(C)cc2)[C@H](c2ccccc2)C1	TDP1 cell CPT inconclusive, TDP1 cell noCPT inconclusive (no result: GCN5L2 inh, VDR inh, TDP1 block)
COc1ccc(C2N(Cc3ccccc3)CC(=O)N2/N=C(\C)c2ccccc2)cc1 (stereo not given)	none
COC(=O)[C@H](Cc1ccccc1)NC(=O)N1CCN(Cc2ccccc2)CC1	TDP1 cell CPT inconclusive, TDP1 cell noCPT 26µM
COc1ccc(C(=O)N/N=C\C(C)=C\c2ccccc2)cc1OC	TDP1 cell CPT inconclusive, TDP1 cell noCPT 16.4µM (no result: GCN5L2 inh, TDP1 block)
CCN1C(=O)C(CC(=O)Nc2ccc(OC)cc2)N(CCc2ccc(F)cc2)C1=S (stereo not given)	TDP1 cell CPT 21µM, TDP1 cell noCPT 16µM
O=C(CSc1nnc2[nH]c(=O)cc(-c3ccccc3)n12)Nc1ccc(OC(F)(F)F)cc1	none (no result: PLK1 PBD block)
COc1cc(NC(=O)NC(C)c2c(-n3cccc3)sc3c2CCN(C)C3)cc(OC)c1 (stereo not given)	TDP1 cell CPT 23.1µM, TDP1 cell noCPT 23.1µM (no result: PLK1 PBD block)
CCCNC(=O)c1ccc(-c2nc(CS(=O)(=O)c3ccc(C)cc3)c(C)o2)cc1	TDP1 cell CPT inconclusive, TDP1 cell noCPT inconclusive (no result: PLK1 PBD block)
COc1ccc(Cn2ccc3nc(C)c(C(=O)N4CCN(c5ccccc5F)CC4)cc3c2=O)cc1	TDP1 cell CPT 23µM, TDP1 cell noCPT 18µM (no result: PLK1 PBD block)
COC(=O)c1ccc(NC(=O)C2CCCN2C(=O)OCc2ccccc2)cc1 (stereo not given)	none
Cc1ccc(NC(=O)C(C)OC(=O)c2cc(=O)[nH]c3ccccc23)cc1S(=O)(=O)N1CCOCC1 (stereo not given)	none (no result: GCN5L2 inh, TDP1 block)
Oc1ccc(CN2CCN(c3ccccc3)CC2)c2cccnc12	TDP1 cell CPT 5.2µM, TDP1 cell noCPT 3.3µM
C[C@@H]1CN([C@@H](C)CO)S(=O)(=O)c2ccc(C#CC3CCCCC3)cc2O[C@@H]1CN(C)Cc1cccnc1	TDP1 cell CPT 15µM, TDP1 cell noCPT 5.2µM (no result: GCN5L2 inh, VDR inh, TDP1 block)
CCC(C(=O)OCC(=O)Nc1ccc(C)c(S(=O)(=O)N2CCOCC2)c1)c1ccccc1 (stereo not given)	TDP1 cell CPT 11.6µM, TDP1 cell noCPT inconclusive
CN(CC(=O)Nc1ccc(Cl)c(C(F)(F)F)c1)C(=O)Cc1cccs1	TDP1 cell CPT inconclusive, TDP1 cell noCPT inconclusive
CS(=O)(=O)c1ccc(-c2cccc3c2OC(CNC(=O)c2cc(C4CC4)[nH]n2)C3)cc1 (stereo not given)	TDP1 cell noCPT inconclusive (no result: GCN5L2 inh, VDR inh, TDP1 block, PLK1 PBD block)
O=C(Nc1cccc(-c2cccc(F)c2)c1)C1CCN(Cc2ccc(CO)o2)CC1	TDP1 cell CPT inconclusive, TDP1 cell noCPT inconclusive
O=C(NC(=S)Nc1cccc(S(=O)(=O)NC2=NCCC2)c1)c1cc(-c2ccco2)nc2ccccc12	TDP1 cell CPT 4.6µM, TDP1 cell noCPT 3.7µM, PLK1 PBD block inconclusive
COc1ccccc1N1CCN(C2CCCCC2NS(=O)(=O)c2ccccc2)CC1 (stereo not given)	TDP1 cell CPT 21µM, TDP1 cell noCPT 16µM
CCCCCCCCCCCCC(=O)N1CCCC[C@H]1CNC(=O)[C@@H](N)CCCCN	TDP1 cell CPT 13µM, TDP1 cell noCPT 21µM (no result: PLK1 PBD block)
CCCN(S(=O)(=O)c1ccccc1F)S(=O)(=O)c1ccccc1Br	TDP1 cell CPT inconclusive, TDP1 cell noCPT inconclusive, TDP1 block 89µM
CC(C)OC(=O)CC(=O)CSc1nc(-c2ccc(F)cc2)cc(-c2ccccc2)c1C#N	TDP1 cell noCPT inconclusive, VDR inh inconclusive, PLK1 PBD block 23.8µM
COc1cccc(CNC(=O)c2ccc(-c3nc(CS(=O)(=O)c4ccccc4)c(C)o3)cc2)c1	TDP1 cell CPT inconclusive, TDP1 cell noCPT 23µM (no result: PLK1 PBD block)
C[C@H]1CN([C@@H](C)CO)S(=O)(=O)c2ccc(Br)cc2O[C@@H]1CN(C)Cc1cccc(F)c1	TDP1 cell CPT 16µM, TDP1 cell noCPT 16µM (no result: GCN5L2 inh, VDR inh, TDP1 block)
O=C(NCCc1ccccc1)c1cnc2sc(N3CCCCCC3)nn2c1=O	TDP1 cell CPT inconclusive, TDP1 cell noCPT 13µM (no result: PLK1 PBD block)
OC(c1ccccc1)c1nc(-c2ccccc2)cs1 (stereo not given)	none (no result: GCN5L2 inh, VDR inh, TDP1 block)
